Laboratory results: PubChem BioAssay AID1220 (Sanford-Burnham Center for Chemical Genomics, 2008)
The campaign covered roughly 190,000 compounds. About 1,300 (0.68%) were called active. This is one part of a sample in which actives are shown more often than they occur. Rule as the data show it: active = inhibition above about 50%; inactive = the rest.

target: Mannose-6-phosphate isomerase (Homo sapiens) (UniProt P34949); test: human PMI inhibitors, high substrate, primary screen, biochemical, fluorescence intensity, high mannose 6-phosphate (AID 1220); details: recombinant PMI enzyme, coupled fluorescence intensity; at 20 µM; active compounds read high
Sequence (P34949 whole entry, looked up): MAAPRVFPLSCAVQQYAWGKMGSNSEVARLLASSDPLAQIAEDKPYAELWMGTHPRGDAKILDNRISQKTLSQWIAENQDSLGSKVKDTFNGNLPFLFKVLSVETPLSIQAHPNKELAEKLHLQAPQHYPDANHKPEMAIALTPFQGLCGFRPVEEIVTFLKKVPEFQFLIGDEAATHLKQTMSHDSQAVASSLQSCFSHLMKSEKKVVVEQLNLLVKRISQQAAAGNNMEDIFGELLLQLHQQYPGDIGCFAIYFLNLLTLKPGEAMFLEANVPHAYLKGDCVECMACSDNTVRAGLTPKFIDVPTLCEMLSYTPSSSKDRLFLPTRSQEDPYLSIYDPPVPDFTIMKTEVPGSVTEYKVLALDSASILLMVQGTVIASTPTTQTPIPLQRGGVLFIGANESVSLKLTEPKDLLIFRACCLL

inhibition, active:
Cc1occc1C(=O)N/N=C/c1cnn(C)c1C 64%, Cc1nn(-c2cccc(Cl)c2)c(Cl)c1/C=N/NC(=O)c1cccnc1 55.5%, COc1ccc(C(=O)/C=C/c2cc(OC)c(O)c(OC)c2)c(F)c1 62.9%, CCOc1cc(NC(=S)NCC2CCCO2)c(OCC)cc1NC(=O)c1ccc(F)cc1 (stereo not drawn) 54.9%, N#CC(C#N)=C1c2cc(S(N)(=O)=O)ccc2-c2ccc(S(N)(=O)=O)cc21 57.5%, Cc1ccc(C(=O)N/C(=C\c2cccs2)c2nc3ccccc3[nH]2)cc1 57.5%, C=CCNc1nc(N2CCCCC2)c(C#N)c2c1CN(Cc1ccccc1)CC2 55.6%, CC(=O)Nc1ccc(NC2=C(Cl)C(=O)c3ccccc3C2=O)cc1 57.8%, Oc1ccc(CNc2ccccc2F)c2cccnc12 73.8%, CC1=C(n2nnc([N+](=O)[O-])n2)C(c2cccnc2)C(C#N)=C(N)O1 (stereo not drawn) 59.9%, Cc1cccc(N2CCN(C(=S)c3ccc(-c4ccccc4[N+](=O)[O-])o3)CC2)c1 57.3%, CCN(CC)c1ccc(/C=N/N2CCN(Cc3ccccc3)CC2)c(O)c1 53%, Nc1ccc2nc(N3CCOCC3)sc2c1 59.7%, CCOC(=O)c1nn(-c2ccccc2)c(=O)c2c(N)scc12 63.3%, Nc1c(C(=O)NCC2CCCO2)c2nc3ccccc3nc2n1-c1ccccc1 (stereo not drawn) 60.3%, O=c1c2ccccc2sn1-c1ccccc1 62.8%, CCOC(=O)c1c(C)c(C(=O)NCc2cccnc2)c(C)n1CC 108%

inhibition, inactive:
CCN(CC)S(=O)(=O)c1cccc(C(=O)N/N=C/c2cc(OC)c(O)c(OC)c2)c1 15.5%, CC(C)OC(=O)c1ccc(NC(=O)c2ccco2)cc1 6.2%, CCC(C)(C(=O)NC1CCCCC1)N(Cc1cccs1)C(=O)c1ccccn1 (stereo not drawn) -2%, CN(C)CCNC(=O)c1c(O)c2c([nH]c1=O)CCCC2 15.6%, Cc1cc(C)c(S(=O)(=O)Cc2ccccc2)c(=O)[nH]1 -13%, Cc1cccc2cc(-c3nc4c(C)cccn4c3NCc3ccco3)c(=O)[nH]c12 1.7%, Cc1ccc2cc(CN(Cc3ccccc3)Cc3nnnn3C3CCCC3)c(=O)[nH]c2c1 5.3%, Cc1cccc(OCCOc2ccccc2C=C(C#N)C#N)c1 11%, CCN1C(=O)C(CC(=O)Nc2ccccc2)S/C1=N\c1ccccn1 (stereo not drawn) -2.2%, O=c1[nH]c(=O)c2nc3c4ccccc4c4ccccc4c3nc2[nH]1 11.6%, Cc1ccc2c(c1)nnn2C1CCN(S(=O)(=O)c2ccc(C(=O)O)cc2)CC1 3.6%, C#CCOCCOCCOCCNc1nc(N2CCN(C(=O)[C@H](C)n3cc(CCCN=C(N)N)nn3)CC2)nc(N2CCN(C(=O)[C@H](Cc3ccc(O)cc3)n3cc(CCO)nn3)CC2)n1 -38%, CCOc1cc(-c2noc(CCCC(N)=O)n2)cc(Br)c1OC 15.3%, NC(=O)c1ccccc1NC(=O)Nc1cccc2ccccc12 19%, Cc1ccccc1C(=O)NC1CCN(Cc2nnnn2Cc2ccc(F)cc2)CC1 4.6%, CCn1c(COc2ccc3c(c2)OCO3)nnc1SCC(=O)O -46.4%, CCCC(=O)NC(c1cccs1)c1cc(Cl)c2cccnc2c1O (stereo not drawn) 38.8%, CCc1nnc(NC(=O)CSc2nnc3c(C)cc4c(C)ccc(C)c4n23)s1 2.3%, N#Cc1c(N2CCCCC2)nc(N2CCCCC2)c2c1CCN(Cc1ccccc1)C2 8%, COc1ccc(-n2c(C(C)n3nc(C)c([N+](=O)[O-])c3C)n[nH]c2=S)cc1 (stereo not drawn) -11.8%, Nc1c(C(=O)Nc2ccccc2)sc2nc(-c3ccco3)ccc12 15.1%, CC(C)(C)NC(=O)Nc1ccc2nccnc2c1 35.1%, CCC(C)(C(=O)NC1CCCC1)N(Cc1cccs1)C(C)=O (stereo not drawn) 0.2%, CCCS(=O)(=O)c1ccc(COC(=O)c2ccc(NC(C)=O)cc2)cc1 -0.1%, CC1CCC(C(C)C)C(OP(=O)(c2ccc(N(C)C)cc2)C(O)c2cccnc2)C1 (stereo not drawn) -4.5%, O=C(NC12CC3CC(CC(C3)C1)C2)c1cc2nc(-c3ccco3)cc(C(F)(F)F)n2n1 7.3%, CCN1CCc2c(OCC(=O)N3CCC(C)CC3)cccc2C1=O -8.8%, CCOC(=O)C1CCN(C(=O)Nc2ccc3nccnc3c2)CC1 49.9%, S=C(Nc1cccc2ccccc12)N1CCN(c2ncccn2)CC1 33.6%, CC(C)OC(=O)CN1C(=O)S/C(=C/c2ccc(N3CCCCC3)o2)C1=O 25%, CN(C)CCCN(Cc1cc2cc3c(cc2[nH]c1=O)OCO3)C(=S)NCc1ccco1 30.6%, COc1ccc(N(C)S(=O)(=O)c2cccc(C(=O)NCC3CCCO3)c2)cc1 (stereo not drawn) -3.8%, N#CCCn1c2ccccc2c2nc3ccccc3nc21 -21.1%, c1ccc(CC2CCN(C3=Nc4cccc5cccc3c45)CC2)cc1 10.8%, Nc1ccc(NC(=O)c2ccco2)c(Cl)c1 -1.2%, CC1CCCCC1NCC(=O)NCc1ccc(F)cc1 (stereo not drawn) -10.5%, CC(=O)c1ccc(NC2OC(C)C(O)C(O)C2O)cc1 (stereo not drawn) 20.1%, CC(=O)Oc1ccc2c(c1)c(C(C)=O)c(C)n2C -2.9%, Cc1ccc(NCc2ccc(Cl)nc2)c(NCc2ccc(Cl)nc2)c1 -88.3%, Cc1ccc(NCC(=O)N/N=C/c2cccc(Oc3ccccc3)c2)cc1 10.5%, CC(=O)N1CCc2cc(S(=O)(=O)NC(CC(C)C)C(=O)N3CCn4c3nc3ccccc34)ccc21 (stereo not drawn) 6.2%, O=C(Nc1nn[nH]n1)c1cccc([N+](=O)[O-])c1 1.8%, COc1ccc(NC(=O)Cn2cc(S(=O)(=O)Cc3ccccc3)c3ccccc32)c(OC)c1 16.9%, CCOC(=O)CNC(=O)CSc1nnc(SCC(=O)NCC(=O)OCC)s1 -6.4%, NC1CCCCC1N=Cc1c(O)n(CCc2ccc(F)cc2)c(=O)[nH]c1=O (stereo not drawn) 2.4%, COc1cc(CN2CCC(C(=O)N3CCN(c4ccccc4F)CC3)CC2)ccc1O 13.4%, CC1(C)OC(C)(C)/C(=C/Nc2ccccc2)C1=O 0.4%, Cc1cc(C)c2ccc(N)nc2c1O 26%, COC(C(=O)Nc1ccc(F)cc1F)c1ccccc1 (stereo not drawn) 0.3%, Cc1cccc(-c2nc(CS(=O)CC(=O)N3CCCCC3)c(C)o2)c1 (stereo not drawn) 5.1%, O=c1oc2ccccc2cc1-c1cn2ccccc2n1 -4.7%, Nc1nc2nccc(-c3ccccn3)n2n1 4.4%, O=C(Nc1cccnc1)C1CCCN(S(=O)(=O)c2ccccc2)C1 (stereo not drawn) -2%, COc1ccc(NC(=O)COC(=O)[C@@H]2CCCN2S(=O)(=O)c2ccccc2F)c(OC)c1 -1.3%, O=C1c2ccccc2C(=O)N1c1cccc2cccnc12 -2.2%, O=C(/C=C/c1ccccc1)NC1CCS(=O)(=O)C1 (stereo not drawn) -10.3%, CC1(C)CC(=O)C(C=Nc2ccc(O)cc2)=C(O)C1 21.8%, Cc1ccccc1-c1nc(CN(Cc2c(C)nn(C)c2C)C2CC2)c(C)o1 5.6%, COc1cc(NC(=S)Nc2ncccc2C)cc(OC)c1OC 31%, COc1ccccc1Oc1ccc2c(c1)C(=O)N(c1ccc(Br)c3cccnc13)C2=O 8.4%, CCOC(=O)N1CCN(S(=O)(=O)c2ccc(C(=O)Nc3ccc4c(c3)C(=O)NC4=O)cc2)CC1 14.7%, Cc1nnc(Sc2cc(NCCO)c([N+](=O)[O-])c3nonc23)s1 16.6%, O=C(NCC1CCCO1)C(=O)NCC(c1ccco1)N1CCN(c2ccccc2)CC1 (stereo not drawn) -4.7%, CC(C)/C=C1\CCCCC1N(C)C(=O)NC(C)C (stereo not drawn) 2.9%, Cc1csc(NC(=O)c2ccccc2[N+](=O)[O-])n1 -6.4%, Oc1ccc(/C=N/NC(=S)Nc2cccnc2)c(O)c1 -11.9%, Cc1ccc(C2C(C#N)=C(N)SC(N)=C2C#N)o1 -7.3%, CNc1ccc(/C=C(\C#N)c2ccccn2)cc1[N+](=O)[O-] -3.1%, CC(=O)Nc1nc(C(=O)O)cs1 6.8%, Cc1ccc(CCNC(=O)C2CCCN(C(=O)N(C)C)C2)cc1 (stereo not drawn) -6.4%, CC(C)CN1C(=O)/C(=C(/C#N)C(=O)NC2CCCCC2)c2ccccc21 20%, CCCN1C(=O)C(O)(C/C(C)=N/O)c2ccccc21 (stereo not drawn) 3.5%, O=C(C1CCCCC1)N1CCN(S(=O)(=O)c2ccc(Br)cc2)CC1 1.8%, c1ccc(CN2CCN(C3=Nc4cccc5cccc3c45)CC2)cc1 21.9%, O=C(Cn1ccc([N+](=O)[O-])n1)N1CCc2ccccc21 6.2%, CC(C)CC(=O)NC(c1ccccc1Cl)c1c(O)ccc2ccccc12 (stereo not drawn) 6.9%
